Several values for one entry are separate records, joined by “and”; a condition that tells them apart may be missing. Identical values can stand only once. In all, about 260,000 compounds went through this assay and about 1,500 (0.58%) were called active. Not shown: some 5% with an inconclusive outcome.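 Rule for the calls: active = inhibition above a set limit at one or more doses, reproduced on every date tested; inconclusive = results disagree between test dates, or hit never tested in dose response; inactive = the rest.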 These entries were drawn from the full list. Measured potencies and affinities stand elsewhere.

The target of the assay is Virion infectivity factor (Human immunodeficiency virus type 1 group M subtype B (isolate BH10)) + Virion infectivity factor (Human immunodeficiency virus type 1 group M subtype B (isolate BRU/LAI)) + Virion infectivity factor (Human immunodeficiency virus type 1 group M subtype B (isolate PCV12)) + Virion infectivity factor (Human immunodeficiency virus type 1 group M subtype B (isolate HXB2)) + DNA dC->dU-editing enzyme APOBEC-3G (Homo sapiens) (UniProt P69720+P69721+P69722+P69723+Q9HC16). The assay can be described thus: HIV-1 Vif–A3G interaction blockers – biochemical, TR-FRET, GST-Vif 1-94, biotin-A3G peptide, dose response retest, primary screen (AID 1117319).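 Note: Vif residues 1-94 fused to GST binding biotinylated APOBEC3G peptide 110-148; 0% = full assay without inhibitor and 100% = GST in place of GST-Vif.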 The following applies: TR-FRET GST-Vif / biotin-A3G peptide binding; stronger effect = higher value. (Time-resolved FRET reads energy transfer from a long-lived donor to a nearby acceptor.)
Regarding `CCS(=O)(=O)N1CCC(C(=O)NC2CCCCCCC2)CC1`, the inhibition is 1.17% (inactive). Take `Cc1cc(C(=O)N2CCN(S(=O)(=O)c3ccc(C)c(C)c3)CC2)no1`: the inhibition is 3.5% (inactive). The same measure for `COc1ccc(C)cc1NC(=O)c1cnc2scc(C)n2c1=O`: -5.79% (inactive). On to `COc1ccc2cc(C3CC(c4cccs4)=NN3S(C)(=O)=O)c(Cl)nc2c1` (stereo not drawn), for which the inhibition is -0.38% (inactive).

For the compound `COc1ccc2[nH]c(C(=O)NCc3ccccc3)c(C)c2c1`, the inhibition was 1.63% (inactive). Regarding `Cc1ccc(NS(=O)(=O)c2csc(C(N)=O)c2)cc1C`, the inhibition is -5.43% (inactive).

`CN(CC(=O)NCCc1ccc(S(N)(=O)=O)cc1)Cc1ccc(Cl)cc1Cl`: the inhibition was 4.74% (inactive). On to `Cc1cc([N+](=O)[O-])nn1CC(=O)N1CCc2ccccc2C1`, for which the inhibition is -2.29% (inactive). The same measure for `Cc1ccc(C)c(NC(=O)CN(C)C(=O)Cc2coc3cc(C)c(C)cc23)c1`: 0.3% (inactive).

As for `O=C(COC(=O)c1cnccn1)Nc1cc(S(=O)(=O)N2CCOCC2)ccc1Cl`, the inhibition was -11.1% (inactive). Consider `Cc1cc([N+](=O)[O-])c(C)cc1-c1ccc(/C=N/n2cnnc2)o1`, for which the inhibition is 1.64% (inactive).

In the case of `O=[N+]([O-])c1ccc(-c2ccc(C=Nc3cccc4ccccc34)o2)cc1`, the inhibition is 3.05% (inactive). Consider `O=[N+]([O-])c1ccc(-c2ccc(/C=N/c3c(-c4ccco4)nc4ccccn34)o2)cc1`, for which the inhibition was 7.55% (inactive). `c1ccc(Nc2c(-c3ccco3)nc3ccccn23)cc1`: the inhibition is -2.7% (inactive). The same measure for `O=[N+]([O-])c1cc(-c2ccc(/C=N/n3cnnc3)o2)ccc1Cl`: 6.34% (inactive). The result for `CN(C)c1ccc(-c2nc3ccccn3c2/N=C/c2ccc(Br)cc2)cc1` reads 6.4% (inactive). The result for `COc1cc(-c2nc3ccccn3c2/N=C/c2cc(OC)c(O)cc2Cl)ccc1O` reads 22.2% (inactive). As to `Cc1ccc(Nc2c(-c3ccco3)nc3ccccn23)cc1`, the inhibition was 12% (inactive). The result for `COc1cc2[nH]c(=S)n(Cc3cccs3)c(=O)c2cc1OC` reads -5.73% (inactive). The result for `Cc1cc(C)cc(OCC(=O)NN2C(=O)c3ccccc3C2=O)c1` reads 2.37% (inactive); that for `Cc1ccc(N(CC(=O)NC(C)(C)C)C(=O)CS(=O)CC(=O)Nc2ccc(F)cc2)cc1` (stereo not drawn), 10.4% (inactive). As for `CCN(CC(=O)Nc1ccc(OC)cc1)C(=O)c1ccc2c(c1)NC(=O)C(C)S2` (stereo not drawn), the inhibition is 6.39% (inactive). As to `COc1cccc(C(=O)N2CCN(C(=O)c3cccc4ccccc34)CC2)c1OC`, the inhibition is 1.56% (inactive).

For the compound `CSC1=N/C(=C\c2ccccc2)C(=O)N1C`, the inhibition was 4.78% (inactive). The same measure for `O=C(CN1C(=O)S/C(=C/c2ccccn2)C1=O)N1CCOCC1`: 2.37% (inactive). Turning to `CCCCCn1c(=NC(=O)c2ccco2)c(C(=O)OCC)cc2c(=O)n3ccccc3nc21`, the inhibition was 4.41% (inactive) and -0.06% (inactive). `COc1cc(-c2nnc(NC(=O)CCS(=O)(=O)c3ccccc3)o2)cc(OC)c1OC`: the inhibition was 2.37% (inactive).

As for `O=C(O)Cn1cc(/C=C2/NC(=O)N(c3ccc(Cl)cc3)C2=O)c2ccccc21`, the inhibition is -2.83% (inactive). The same measure for `Cc1cc(/C=C2/C(=O)NN(c3ccccc3)C2=O)c(C)n1-c1ccc(O)cc1`: -5.99% (inactive); for `O=C1CNC(=S)N1Cc1ccc(F)cc1`: 5.9% (inactive).

For `O=C(O)Cn1cc(/C=C2\SC(=O)N(c3ccccc3)C2=O)c2ccccc21`, the inhibition was -7.51% (inactive). The same measure for `Cc1cc(/C=C2\SC(=S)N(Cc3ccco3)C2=O)c(C)n1-c1ccccc1`: 3.57% (inactive). The result for `CC1(C)CC(=O)C2=C(C1)N(Cc1ccco1)C(=O)NC2(C(F)(F)F)C(F)(F)F` reads -1.11% (inactive); that for `Cn1cccc1/C=C1\SC(=S)N(NC(=O)c2ccc(F)cc2)C1=O`, 14.3% (inactive). The same measure for `O=C1c2cccnc2C(=O)N1Cc1ccco1`: 7.44% (inactive). Turning to `CNC(=O)C[C@H]1C(=O)N(C2CCCCC2)C[C@@H]1C`, the inhibition was 8.77% (inactive). Regarding `COCCn1c(C)cc(/C=C(\C#N)C(=O)OCC(=O)N(C)c2c(N)n(Cc3ccccc3)c(=O)[nH]c2=O)c1C`, the inhibition is 10.7% (inactive).

`N#Cc1c(F)cccc1NCc1cccs1`: the inhibition is -3.38% (inactive).

Consider `Cc1nc(C)c(C(=O)C2=C(O)C(=O)N(CCCn3ccnc3)C2c2ccc(Cl)cc2)s1` (stereo not drawn), for which the inhibition was 0.13% (inactive).

Regarding `COc1ccc(-c2cc(C(=O)N3CCC3)c3ccccc3n2)cc1OC`, the inhibition is -14.9% (inactive). The same measure for `Cc1ccc(C(=O)O)c(C(=O)Nc2nc3ccccc3s2)c1`: -4.97% (inactive); for `O=C(/C=C/c1cccs1)Nc1ccc(N2CCOCC2)c(S(=O)(=O)Nc2ccccc2Cl)c1`: -5.05% (inactive); for `O=C1N/C(=C/c2cccn2-c2ccc(F)cc2)C(=O)N1Cc1ccccc1`: 6.05% (inactive). The result for `Cc1ccc(/C=C2/NC(=O)N(Cc3ccccc3)C2=O)s1` reads 3.49% (inactive); that for `Cn1cccc1/C=C1\SC(=Nc2ccccc2)NC1=O`, -5.03% (inactive). Regarding `CC1=CC2=NC(=O)/C(=C\c3cccn3CCOc3cccc(C)c3)C(=N)N2O1`, the inhibition was -1.97% (inactive).

Take `COc1cccc(OCCn2cccc2/C=C2/C(=N)N3OC(C)=CC3=NC2=O)c1`: the inhibition is 1.07% (inactive).

Take `Cn1c(=O)n(C)c2cc(/C=C3/NC(=O)N(Cc4ccccc4)C3=O)ccc21`: the inhibition is -1.59% (inactive). The result for `O=Cc1cccn1-c1ccc2ccccc2c1` reads -0.71% (inactive); that for `O=C1Nc2ccccc2/C1=C\c1cccn1-c1ccc(OC(F)(F)F)cc1`, 5.25% (inactive).

As for `O=C(COC(=O)c1ccccc1Sc1ccc(C(F)(F)F)cc1[N+](=O)[O-])NC(=O)NC1CCCC1`, the inhibition is -2.59% (inactive). On to `CCCN1C(=O)/C(=c2\sc3nc(=O)c(Cc4ccc(C)cc4)nn3c2=O)c2ccccc21`, for which the inhibition is 1.89% (inactive). The result for `CC1(C(=O)O)CCC(C(=O)NNC(=O)c2ccccc2O)C1(C)C` (stereo not drawn) reads -0.63% (inactive); that for `COc1cc(/C=C2\SC(=O)N(CCNC(=O)c3c(C)noc3C)C2=O)cc(OC)c1OC`, -5.96% (inactive); that for `Cc1ccc(S(=O)(=O)N2CCOCC2)cc1NC(=O)COC(=O)c1ccc2c(c1)OCCO2`, -7.03% (inactive).

As for `O=C1N/C(=C/c2cccn2-c2ccc(F)cc2)C(=O)N1Cc1ccccc1F`, the inhibition was 5.17% (inactive).

On to `O=C1N/C(=C/c2cccn2-c2ccccc2)C(=O)N1Cc1ccc(F)cc1`, for which the inhibition is 15.6% (inactive). The result for `COc1ccc(NC(=O)CN(C)C(=O)C2CC(=O)N(c3cccc4ccccc34)C2)cc1` (stereo not drawn) reads 2.19% (inactive); that for `COc1cc(C2CC(=O)Nc3cc(C)c(C)cc32)cc(OC)c1OC` (stereo not drawn), -9.63% (inactive). As for `COc1cc2c(cc1OC)C(c1cccc(OC)c1OC)CC(=O)N2` (stereo not drawn), the inhibition is 2.22% (inactive). With `O=C(NCC(=O)N(c1ccc2c(c1)OCO2)C(C(=O)NC1CCCC1)c1ccncc1)c1ccco1` (stereo not drawn), the inhibition was 21.4% (inactive).

With `CC(C)(C)NC(=O)C(c1ccncc1)N(C(=O)CNC(=O)c1ccco1)c1ccc(F)cc1` (stereo not drawn), the inhibition was 5.09% (inactive). Take `COc1cccc(NC(=O)CN(C)C(=O)CCCc2nc3ccccc3c(=O)[nH]2)c1`: the inhibition is 4.69% (inactive).

On to `CCCCCOc1ccc(C2NC(=O)NC2=O)cc1` (stereo not drawn), for which the inhibition is 0.64% (inactive). On to `CCN(c1ccc(OC)cc1)S(=O)(=O)c1nnc(NC(=O)COc2ccccc2)s1`, for which the inhibition was 6.53% (inactive). The result for `O=C(CN1C(=O)CCSc2ccccc21)Nc1ccc2c(c1)OCCO2` reads 4.27% (inactive). Take `COC(=O)c1ccc(COc2ccccc2/C=C(\C#N)C(=O)Nc2c(C)cccc2C)cc1`: the inhibition is -2.89% (inactive). As to `COC(=O)c1ccc(COc2ccccc2/C=C(\C#N)C(=O)Nc2ccc(C)cc2)cc1`, the inhibition is -4.01% (inactive). For the compound `COCCNC(=O)C1(C)Oc2ccccc2NC1=O` (stereo not drawn), the inhibition was 1.83% (inactive). Consider `Cc1oc(-c2ccccc2F)nc1CS(=O)(=O)CC(=O)N1CCN(Cc2ccccc2)CC1`, for which the inhibition was 5.89% (inactive). The same measure for `CCOC(=O)CN(C(=O)CSc1nnc(COc2ccc(OC)cc2)n1C)c1ccccc1`: 0.19% (inactive). The result for `COc1ccc(-c2nnn(CC(=O)c3ccc4c(c3)OCCO4)n2)cc1OC` reads 21.5% (inactive); that for `CCOc1ccc(-c2nnn(CC(=O)c3ccc4c(c3)OCCO4)n2)cc1`, -11.1% (inactive). On to `CN(C)c1ccc(CNC(=O)C2CCN(S(=O)(=O)c3ccc4c(c3)oc(=O)n4C)CC2)cc1`, for which the inhibition is -3.31% (inactive). The same measure for `CCC1=NNc2cccc3c(OC)ccc1c23`: 10.8% (inactive).

As to `COc1ccc2c3c(cccc13)OCC2=O`, the inhibition is 24.2% (inactive). The same measure for `COc1ccccc1NC(=O)c1nnn(Cc2ccccc2)c1NC(=O)C(F)(F)F`: 0.14% (inactive); for `CCn1cc(S(=O)(=O)Nc2nc3ccc(OC)cc3s2)cn1`: -2.85% (inactive); for `Cn1c(SCc2ccccc2)nccc1=O`: 1.19% (inactive).

In the case of `Nc1ccccc1SCc1ccccc1`, the inhibition is -5.9% (inactive). Take `CCOC(=O)c1nnc2cc(-c3ccc(Br)cc3)nn2c1C`: the inhibition is 1.62% (inactive). Consider `COc1ccccc1OCCSc1nc(N)cc(N)n1`, for which the inhibition is 4.3% (inactive). The same measure for `COc1ccc2nc3cccc(OC)c3nc2c1`: 15.1% (inactive); for `COc1ccc2nc3ccccc3nc2c1NC(=O)c1ccc(Br)cc1`: -5.53% (inactive). `CCOC(=O)c1cc(-c2ccco2)nn1-c1ccc(C)cc1`: the inhibition is -3.18% (inactive). The same measure for `Cc1ccc(-n2nc(-c3ccco3)cc2C(=O)NCc2cccnc2)cc1`: 9.86% (inactive). Consider `CN(C)C(=O)CSc1nnc([C@H](Cc2ccccc2)NC(=O)OC(C)(C)C)o1`, for which the inhibition was -2.79% (inactive).

On to `O=S1(=O)N=C(Nc2ccc(N3CCOCC3)c(Cl)c2)c2ccccc21`, for which the inhibition was 12.7% (inactive). For `O=C(CCC(=O)c1cccs1)NCc1ccc(Cl)cc1`, the inhibition was 1.67% (inactive). The same measure for `CCCC(=O)C1=C(O)C(C(=O)OC)C(C)(C)CC1=Nc1ccc(N)cc1` (stereo not drawn): 0.65% (inactive); for `CCCC(=NCc1ccccc1)C1=C(O)C(C(=O)OC)C(C)(C)CC1=O` (stereo not drawn): 3.41% (inactive); for `CCCC(=Nc1ccccc1)C1=C(O)C(C(=O)OC)C(C)(C)CC1=O` (stereo not drawn): 26.8% (inactive). `CCC(=NCc1ccccc1)C1=C(O)C(C(=O)OC)C(C)(C)CC1=O` (stereo not drawn): the inhibition is 5.76% (inactive).

In general, inhibition refers to the change of the read-out against control, counted positive when it falls.
